Screening data (PubChem)
RORgamma inh: blocks mouse ROR gamma transcriptional activity | Drosophila S2 Gal4-RORgamma UAS-luciferase reporter, 20 h | Potency, µM (titrated, usually from 53.6 µM), for inactives: top-dose activity change, negative = inhibition, most hits filed as inhibitors | P51450 | 310,000 compounds, 5.4% hits; also: nearly all actives have a fitted effect of over 60% in size
Target sequence (P51450 whole entry, looked up, the tested form may be a part): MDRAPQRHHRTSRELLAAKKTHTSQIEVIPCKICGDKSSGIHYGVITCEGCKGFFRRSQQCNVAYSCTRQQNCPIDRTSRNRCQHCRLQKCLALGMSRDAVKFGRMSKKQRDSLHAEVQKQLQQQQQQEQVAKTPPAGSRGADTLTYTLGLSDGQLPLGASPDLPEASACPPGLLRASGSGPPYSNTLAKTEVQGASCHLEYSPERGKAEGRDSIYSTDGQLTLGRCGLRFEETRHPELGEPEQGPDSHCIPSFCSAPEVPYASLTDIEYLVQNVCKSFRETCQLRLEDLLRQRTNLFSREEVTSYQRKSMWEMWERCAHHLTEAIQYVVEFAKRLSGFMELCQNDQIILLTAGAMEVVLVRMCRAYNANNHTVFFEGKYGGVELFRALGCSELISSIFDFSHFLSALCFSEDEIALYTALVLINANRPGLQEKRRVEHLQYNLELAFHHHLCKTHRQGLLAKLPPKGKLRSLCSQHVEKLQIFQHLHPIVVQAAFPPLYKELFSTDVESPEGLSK
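Drosophila S2 cells stably expressing Gal4-DBD/mouse RORγ fusion under metallothionein promoter plus UAS-luciferase; compound 1 h, then 700 uM CuSO4 induction for 20 h at ambient temperature; inhibition read as reduced luminescence.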
Tau FP inhib: tau fibrillization inhibition (FP); P10636; K18 P301L tau heparin fibrillization, Alexa594 FP, 6 h; Potency, µM (titrated, usually from 57.7 µM), for the others: top-dose activity, negative = inhibition, most hits filed as inhibitors; 280,000 compounds, 0.39% hits; AID 1468; also: nearly all actives have a fitted effect of over 55% in size
Target sequence (P10636 561-689 P618L limits assumed): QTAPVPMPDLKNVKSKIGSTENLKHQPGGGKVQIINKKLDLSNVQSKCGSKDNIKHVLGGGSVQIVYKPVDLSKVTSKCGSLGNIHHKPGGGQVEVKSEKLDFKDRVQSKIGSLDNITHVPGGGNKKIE
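Steps: dispense K18 P301L tau (15 uM plus 0.24 uM Alexa 594 tracer, final) in pH 7 sodium acetate; add compound; add heparin (20 uM final); incubate 6 hr, 37 C; add ThT (30 uM final); after 1 hr ambient, read FP.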
Tau fluor cs: counter-screen for tau fibril formation inhibitors. tau K18 P301L Alexa594 fluorescence, heparin fibrillization. Potency, µM (highest dose often 57.7 µM), for the others: top-dose activity change, negative = decrease. 280,000 compounds, 0.93% hits. AID 1463; also: nearly all actives have a fitted effect of over 55% in size
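Human tau K18 P301L (15 uM unlabeled, 0.24 uM Alexa 594-labeled) in 100 mM sodium acetate pH 7 with 20 uM heparin, 6 hr at 37 C. ThT 30 uM added, 1 hr ambient; Alexa 594 FP and total fluorescence read at 555/632 nm.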
Tau ThT inhib: inhibitors of human tau fibril formation, thioflavin T binding | Potency, µM (titrated, usually from 57.4 µM), inactives show top-dose activity, negative = inhibition, hits mostly inhibitors | recombinant tau K18 P301L (four-repeat tau fragment), heparin-induced fibrillization, ThT fluorescence | 270,000 compounds, 2.1% hits | P10636; also: nearly all actives have a fitted effect of over 55% in size
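K18 P301L tau (15 uM + 0.24 uM Alexa 594-tagged), heparin 20 uM, NaOAc pH 7, 6 h 37 C; ThT 30 uM, 1 h RT, ex 450/em 510 nm.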
VP16 counter: inhibits Gal4-VP16 luciferase reporter, ROR gamma counter-screen | Drosophila S2 Gal4-VP16 UAS-luciferase, luminescence, 20 h | Potency, µM (top dose mostly 53.6 µM), for inactives: at the highest dose activity, negative = inhibition, usual class: inhibitors | 310,000 compounds, 3.5% hits;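 also: Gal4-VP16 expression switched on by copper sulfate through the metallothionein promoter; nearly all actives have a fitted effect of over 50% in size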
The depositor's hits bear a star; ! = repeats disagree; [ ] = another dose, or the depositor's remark. Compounds with a hit are over-represented: about 7.3% of the library has one in this group of screens. Calls follow the shape of the dose curve; as a rule, active = well fitted curve in the direction sought with a large enough effect; inconclusive = small, poorly fitted or top-dose-only effect, or another doubt; inactive = no such curve, though single readings can be large; an effect the other way counts as inactive or inconclusive. % is scaled to controls: 0 for no effect and ±100 for the full control effect; potency is read from the fitted curve at half-maximal effect.

Results for Cc1ccccc1NC(=O)C1CCC(CNS(=O)(=O)c2ccc3c(c2)C(C)(C)C(=O)N3C)CC1 (configuration not stated) ?
Tau FP inhib: -2.3%; Tau fluor cs: -13.2%; Tau ThT inhib: -2.2%

Results for COc1ccc(C(=O)Nn2c(SCC(=O)c3ccccc3)nc3ccccc3c2=O)cc1 ?
RORgamma inh: 11.2µM*; Tau FP inhib: inconclusive; Tau fluor cs: -24.2%; Tau ThT inhib: -11.7%; VP16 counter: inconclusive

Results for Cc1cnc(NC(=O)c2cc3ccccc3o2)s1 ?
RORgamma inh: 6.31µM*; Tau FP inhib: 3.9%; Tau fluor cs: 8.1%; Tau ThT inhib: 9.9%; VP16 counter: 12.6µM*

Results for CN1/C(=C/C(=S)NC(=O)C2CCC2)C(C)(C)c2ccccc21 ?
RORgamma inh: 6.31µM*; Tau FP inhib: 8.0%; Tau fluor cs: -6.5%; Tau ThT inhib: inconclusive; VP16 counter: 12.6µM*

Results for CCS(=O)(=O)NCc1ccc2[nH]c3c(c2c1)CCCC3 ?
RORgamma inh: 12.9%; Tau FP inhib: 2.8%; Tau fluor cs: inconclusive; Tau ThT inhib: -25.1%; VP16 counter: 1.1%

What do the screens show for `Cc1cc(F)ccc1NC(=S)NC1CCCC1`?
RORgamma inh: 6.31µM*; VP16 counter: 10µM*

Results for O=C(N/N=C\c1ccc[nH]1)c1cncc(Br)c1 ?
RORgamma inh: 2.82µM*; VP16 counter: 5.62µM*

What do the screens show for `O=C(Nc1ccccc1C(=O)N1CCCC1)c1ccc(Cl)cc1Cl`?
RORgamma inh: -12.2%; VP16 counter: 0.9%

What do the screens show for `COC(=O)[C@@H](c1ccccc1Cl)N1CCc2sccc2C1`?
Tau FP inhib: -4.9%; Tau fluor cs: -5.5%; Tau ThT inhib: -12.1%

Results for CC(=O)N(CN1C(=O)c2ccccc2C1=O)c1cccc(C)c1 ?
RORgamma inh: -19.2%; Tau FP inhib: 7.0%; Tau fluor cs: 1.1%; Tau ThT inhib: -4.8%; VP16 counter: 1.8%

How did Clc1ccc2nc(-c3ccccc3)cn2c1 do in these assays?
RORgamma inh: 11.2µM*; VP16 counter: inconclusive

Results for Cc1ccccc1OCc1nc2ccccc2c(=O)n1/N=C/c1c[nH]c2ccccc12 ?
RORgamma inh: inconclusive; Tau FP inhib: inconclusive; Tau fluor cs: inconclusive; Tau ThT inhib: 9.2%; VP16 counter: -19.0%

What do the screens show for `COc1ccc(CCNC(=O)c2ccc3c(c2)N(Cc2ccc(F)cc2)C(=O)CS3)cc1OC`?
Tau FP inhib: 6.7%; Tau fluor cs: -18.6%; Tau ThT inhib: -1.0%

Results for COc1ccccc1C(=O)NNC(=S)NC(=O)c1cc(OC)c(OC)c(OC)c1 ?
RORgamma inh: inconclusive; Tau FP inhib: 15.0%; Tau fluor cs: -11.6%; Tau ThT inhib: inconclusive; VP16 counter: 17.6%

How did Cc1ccc(NC(=S)NNc2ccc([N+](=O)[O-])cc2S(=O)(=O)Nc2ccccc2C(=O)O)cc1C do in these assays?
RORgamma inh: -33.7%; Tau FP inhib: inconclusive; Tau fluor cs: inconclusive; Tau ThT inhib: 7.94µM*; VP16 counter: -26.8%

Results for COc1cc(C(=O)NC(=S)NC(C)C)cc(OC)c1OC ?
RORgamma inh: 7.94µM*; Tau FP inhib: 5.0%; Tau fluor cs: 0.2%; Tau ThT inhib: -5.5%; VP16 counter: inconclusive

How did Cc1ccc(-c2nc(C)c(C(=O)O)s2)cc1 do in these assays?
RORgamma inh: 8.91µM*; Tau FP inhib: 2.4%; Tau fluor cs: 3.5%; Tau ThT inhib: -1.2%; VP16 counter: inconclusive

How did CCc1ccc2oc(-c3cc(N)ccc3Cl)nc2c1 do in these assays?
RORgamma inh: inconclusive; Tau FP inhib: 10.3%; Tau fluor cs: 14.1µM*[quencher]; Tau ThT inhib: inconclusive; VP16 counter: 10µM*

How did NC(=O)c1cc[n+](CC2=C(C(=O)O)N3C(=O)[C@@H](NC(=O)[C@H](c4ccccc4)S(=O)(=O)[O-])[C@@H]3SC2)cc1 do in these assays?
RORgamma inh: 1.3%[2.98 µM]; VP16 counter: -6.3%[17 µM]

Results for CCOC(=O)CNC(=O)c1sc(NC(=O)c2ccccc2F)nc1C ?
RORgamma inh: inconclusive; Tau FP inhib: -11.0%; Tau fluor cs: 1.7%; Tau ThT inhib: -7.7%; VP16 counter: 2.51µM*

What do the screens show for `CCOc1ccc(-c2nnc(-c3ccccc3)o2)cc1`?
RORgamma inh: 10µM*; Tau FP inhib: -0.9%; Tau fluor cs: -5.9%; Tau ThT inhib: -19.8%; VP16 counter: inconclusive

How did CC1CC(C)(C)NC(=S)N1CCCC(=O)N1CCN(c2ccccc2F)CC1 (configuration not stated) do in these assays?
RORgamma inh: 14.1µM*; Tau FP inhib: 4.6%; Tau fluor cs: -5.5%; Tau ThT inhib: -0.1%; VP16 counter: inconclusive

What do the screens show for `C=CCNc1nc(Cl)nc(NC2CCCCC2)n1`?
RORgamma inh: inconclusive; VP16 counter: 6.5%

How did O=C(NCc1cccnc1)C(=O)NCC1CCCO1 (configuration not stated) do in these assays?
RORgamma inh: -6.8%; Tau FP inhib: -5.5%; Tau fluor cs: -11.3%; Tau ThT inhib: -13.6%; VP16 counter: -5.1%

What do the screens show for `O=C(NCc1cc([N+](=O)[O-])ccc1O)c1cccnc1Sc1ccccc1Cl`?
RORgamma inh: 3.55µM*; VP16 counter: 2.82µM*

How did COc1ccc(-c2cc(=O)oc3cc(OCC(=O)NCc4ccccn4)ccc23)cc1 do in these assays?
RORgamma inh: 18.0%; VP16 counter: 5.3%

What do the screens show for `O=[N+]([O-])c1ccc(N2CCCC2)cc1N1CCCC1`?
RORgamma inh: -6.9%; Tau FP inhib: -0.2%; Tau fluor cs: -18.1%; Tau ThT inhib: 17.8µM*; VP16 counter: -1.8%

Results for Cc1ccc2nc(-c3c[nH]c4ccccc34)c(Nc3ccccc3C)n2c1 ?
Tau FP inhib: 11.1%; Tau fluor cs: inconclusive; Tau ThT inhib: 2.4%

What do the screens show for `CC(C)[C@H](NC(=O)c1ccco1)C(=O)OCC(=O)c1ccc2c(c1)NC(=O)CO2`?
RORgamma inh: 40.5%; Tau FP inhib: 4.9%; Tau fluor cs: 1.6%; Tau ThT inhib: -3.0%; VP16 counter: -5.6%

What do the screens show for `CC(C)C1=NN2C(=N)CC(=O)N=C2S1`?
RORgamma inh: -23.7%; Tau FP inhib: -3.8%; Tau fluor cs: -6.1%; Tau ThT inhib: -6.0%; VP16 counter: -0.9%

Results for COc1cccc([C@H](O)Cn2cc(-c3cccc(CON=C(C)C)c3)nn2)c1 ?
RORgamma inh: -4.4%[10 µM]; Tau FP inhib: -6.3%[11.6 µM]; Tau fluor cs: -14.9%[11.6 µM]; Tau ThT inhib: -14.4%[11.5 µM]; VP16 counter: -5.3%[10 µM]
